PubChem BioAssay AID1159580 (chemical genetic matrix, 2015)
Values joined by “and” are separate entries in the source; they are usually repeats but may differ in a detail not shown here. Identical values can stand only once. The campaign covered roughly 5,500 compounds. About 2,000 (36%) were called active. About 18% were inconclusive and are not listed. Cut-off read from the data, not from the text of the source: active = normalized growth mostly below about 0.91 (no sharp cut-off); inconclusive = no clear call, values can overlap the other calls; inactive = mostly above about 0.92. Some of the results follow.

Assay: chemical genetic growth profiling, strain panel (AID 1159580);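 note: tested at 20 µM; growth read once vehicle control cultures reached saturation at 30 °C; 1 = growth at the plate median or of vehicle wells; lower values mean less growth of the strain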
Conditions: S. cerevisiae deletion strains, growth OD

Measured: normalized growth

CN(C)[C@@H]1C(=O)C(C(N)=O)=C(O)[C@@]2(O)C(=O)C3=C(O)c4c(O)cccc4[C@@](C)(O)[C@H]3[C@H](O)[C@@H]12
inactive: locus YAL013W, strain DEP1, active compounds read low 1.01 | locus YAL021C, strain ccr4, active compounds read low 1.02 | locus YAL026C, strain drs2, active compounds read low 1.01 | locus YAL030W, strain snc1, active compounds read low 1 | locus YBL061C, strain skt5, active compounds read low 1.02 | locus YBR009C, strain hhf1, active compounds read low 1.01 | locus YBR021W, strain FUR4, active compounds read low 0.99 | locus YBR023C, strain chs3, active compounds read low 1.02 | locus YBR171W, strain sec66, active compounds read low 1.02 | locus YBR229C, strain ROT2, active compounds read low 1 | locus YBR231C, strain swc5, active compounds read low 0.991 | locus YBR279W, strain paf1, active compounds read low 1.02 | locus YCL011C, strain gbp2, active compounds read low 1.01 | locus YCL016C, strain dcc1, active compounds read low 1.01 | locus YCL029C, strain bik1, active compounds read low 0.998 | locus YCL061C, strain MRC1, active compounds read low 1.01 | locus YCL069W, strain vba3, active compounds read low 1.02 | locus YCR088W, strain abp1, active compounds read low 1.02 | locus YDL005C, strain med2, active compounds read low 1.02 | locus YDL035C, strain GPR1, active compounds read low 1 | locus YDL040C, strain nat1, active compounds read low 1.03 | locus YDL074C, strain BRE1, active compounds read low 1.01 | locus YDL101C, strain DUN1, active compounds read low 1.01 | locus YDL134C, strain PPH21, active compounds read low 0.995 | locus YDL185W, strain tfp1, active compounds read low 0.988 | locus YDL192W, strain arf1, active compounds read low 0.998 | locus YDR001C, strain nth1, active compounds read low 1.02 | locus YDR069C, strain doa4, active compounds read low 1 | locus YDR101C, strain arx1, active compounds read low 1.01 | locus YDR137W, strain rgp1, active compounds read low 0.975 | locus YDR150W, strain NUM1, active compounds read low 1.01 | locus YDR159W, strain sac3, active compounds read low 1.05 | locus YDR162C, strain NBP2, active compounds read low 0.992 | locus YDR195W, strain ref2 1.01 | locus YDR297W, strain sur2, active compounds read low 1.02 | locus YDR318W, strain mcm21, active compounds read low 0.999 | locus YDR334W, strain swr1, active compounds read low 1.01 | locus YDR335W, strain msn5, active compounds read low 1.02 | locus YDR388W, active compounds read low 1 | locus YDR392W, strain spt3, active compounds read low 1.02 | locus YDR502C, strain sam2, active compounds read low 0.994 | locus YEL003W, strain gim4, active compounds read low 1.01 | locus YEL037C, strain rad23, active compounds read low 1.02 | locus YEL061C, strain CIN8 (second series), active compounds read low 1.01 | locus YEL061C, strain CIN8, active compounds read low 1 | locus YER015W, strain faa2, active compounds read low 1.01 | locus YER016W, strain bim1, active compounds read low 1 | locus YER110C, active compounds read low 1 | locus YER111C, strain swi4, active compounds read low 1.01 | locus YER155C, strain BEM2 (second series), active compounds read low 0.995 | locus YER155C, strain BEM2, active compounds read low 1.01 | locus YER167W, strain BCK2, active compounds read low 1.01 | locus YFR010W, strain ubp6, active compounds read low 1 | locus YGL078C, strain dbp3, active compounds read low 0.984 | locus YGL086W, strain mad1, active compounds read low 0.982 | locus YGL167C, strain pmr1, active compounds read low 1.01 | locus YGL173C, strain kem1, active compounds read low 1 | locus YGL227W, strain vid30, active compounds read low 1.04 | locus YGL240W, strain doc1, active compounds read low 1.01 | locus YGL248W, strain PDE1, active compounds read low 1 | locus YGL253W, strain hxk2, active compounds read low 1.02 | locus YGR078C, strain PAC10, active compounds read low 1 | locus YGR135W, strain pre9, active compounds read low 0.987 | locus YGR252W, strain gcn5, active compounds read low 0.967 | locus YHR013C, strain ard1, active compounds read low 1 | locus YHR027C, strain rpn1, active compounds read low 1.02 | locus YHR030C, strain SLT2, active compounds read low 1 and 0.979 | locus YHR079C, strain IRE1 (second series), active compounds read low 0.992 | locus YHR079C, strain IRE1, active compounds read low 0.98 | locus YHR094C, strain hxt1, active compounds read low 0.999 | locus YHR129C, strain ARP1, active compounds read low 1.01 | locus YHR142W, strain chs7, active compounds read low 1.05 | locus YHR200W, strain rpn10, active compounds read low 1 | locus YIL066C, strain RNR3, active compounds read low 1 | locus YIL073C, strain SPO22, active compounds read low 1.02 | locus YIL125W, strain kgd1, active compounds read low 0.998 | locus YIR030C, strain dcg1, active compounds read low 0.997 | locus YJL092W, strain hpr5, active compounds read low 1.02 | locus YJL095W, strain BCK1 (second series), active compounds read low 1.02 | locus YJL095W, strain BCK1, active compounds read low 0.987 and 0.979 | locus YJL115W, strain asf1, active compounds read low 1.03 | locus YJL129C, strain trk1, active compounds read low 1.05 | locus YJL134W, strain LCB3, active compounds read low 1.01 | locus YJL154C, strain vps35, active compounds read low 1.04 | locus YJL164C, strain tpk1, active compounds read low 0.997 | locus YJL166W, strain qcr8, active compounds read low 1.03 | locus YJL168C, strain set2, active compounds read low 0.998 | locus YJL187C, strain SWE1 (second series), active compounds read low 1.01 | locus YJR043C, strain POL32, active compounds read low 0.992 | locus YJR066W, strain TOR1, active compounds read low 0.928
